Measured values published in PubChem BioAssay (NCI).
Compounds without any hit were thinned out: in the full panel of roughly 79,000, 15% have a hit. Rule as the data show it: active = growth inhibition above about 70%; inactive = the rest.

Tests used:
[1] = NCI Yeast Anticancer Drug Screen. Data for the rad50 strain (AID 155);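 also: 0% = growth of vehicle-only cultures of the same strain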; details: S. cerevisiae rad50 strain growth inhibition; at 50.0 µM; active compounds read high
Method in brief: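 DNA repair mutant yeast, compound exposure, growth read-out; inhibition is taken relative to vehicle.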

[2] = NCI Yeast Anticancer Drug Screen. Data for the mec2-1 strain (AID 157); details: S. cerevisiae mec2-1 strain, at 50.0 µM, active compounds read high
Method in brief: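 Cells of the genetically defined mec2-1 yeast strain are incubated with test compound. Inhibition of growth is calculated against vehicle-treated controls.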

[3] = NCI Yeast Anticancer Drug Screen. Data for the sgs1 mgt1 strain (AID 161);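 also: 0% = growth of cultures given vehicle only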; details: S. cerevisiae sgs1 mgt1 strain, at 50.0 µM, active compounds read high
Method in brief: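 Mutant yeast exposed to compound; growth scored against vehicle-only wells.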

[4] = NCI Yeast Anticancer Drug Screen. Data for the cln2 rad14 strain (AID 165);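 also: 0% = growth equal to vehicle treated cultures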; details: S. cerevisiae cln2 rad14 strain, at 50.0 µM, active compounds read high
Method in brief: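 The screen exposed genetically defined yeast (cln2 rad14) to test compounds and scored growth inhibition relative to vehicle-treated controls.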

[5] = NCI Yeast Anticancer Drug Screen. Data for the bub3 strain (AID 167); details: S. cerevisiae bub3 mutant strain, at 50.0 µM, active compounds read high
Method in brief: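 In this screen, a yeast mutant lacking normal mitotic checkpoint function is challenged with compound. Relative growth versus vehicle gives the inhibition value.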

[6] = NCI Yeast Anticancer Drug Screen. Data for the mlh1 rad18 strain (AID 175); details: S. cerevisiae mlh1 rad18 strain growth inhibition; at 50.0 µM; active compounds read high
Method in brief: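 Compound-treated yeast growth, normalised to vehicle controls. Strain bears defined DNA repair mutations.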

Measured: growth inhibition

N#CC(Cc1ccccc1)C(=O)O (stereo unspecified)
inactive: [1] 2.05% | [2] 0.5% | [3] -5.35% | [4] 2% | [5] 1.4% | [6] 0.8%

C[n+]1ccccc1C(O)C(O)c1cccc[n+]1C (stereo unspecified)
inactive: [1] 6.05% | [2] 1.65% | [3] 8.85% | [4] 23.4% | [5] -8.45% | [6] 9.6%

C=C(C)C(=O)O[C@H]1C/C(CO)=C/CCC(=C)C(OC(C)=O)[C@H]2OC(=O)C(=C)[C@H]12 (stereo partly specified)
inactive: [1] 10.4% | [2] 36.8% | [3] -0.9% | [4] 6.85% | [5] -21.9% | [6] -20.2%

C/C=C(\C)c1cc(=O)c2c(C)cc3c(c2o1)C(=O)c1c(OC)cccc1C3=O
inactive: [1] 14.2% | [2] -14.8% | [3] -1.05% | [4] -4.65% | [5] -6.95% | [6] 23.9%

[N-]=[N+]=NC(=O)C1C(c2ccccc2)=C1c1ccccc1
inactive: [1] 45.5% | [2] 6.8% | [3] -0.2% | [4] 23.7% | [5] 27.8% | [6] -10.2%

c1ccc(C2=NC3(CCCCC3)N=C2c2ccccc2)cc1
inactive: [1] 27.1% | [2] 12.3% | [3] 6.6% | [4] -32% | [5] 21.2% | [6] 25.1%

COC(=O)NCC(OC(=O)c1cc2c(cc1I)OCO2)C1=CCCCC1 (stereo unspecified)
inactive: [1] 54.5% | [2] 30.1% | [3] 37.6% | [4] 29.2% | [5] 48.8% | [6] 28.8%

O=C(NCCS(=O)(=O)N1C(=O)C2CCCN2C(=O)[C@@H]1Cc1ccccc1)OCc1ccccc1 (stereo partly specified)
inactive: [1] -4.35% | [2] -0.55% | [3] -4.35% | [4] 19.4% | [5] 5.8% | [6] 26.1%

Cc1cn(C2CC(N(C)C)C(CO)O2)c(=O)[nH]c1=O (stereo unspecified)
inactive: [1] -28.2% | [2] -25.8% | [3] -18.4% | [4] 12.3% | [5] -28.3% | [6] -34.8%

N#CC1CCCC(c2ccccc2)(C2CCCCC2)C1=O (stereo unspecified)
inactive: [1] 7.4% | [2] 13.1% | [3] 10.2% | [4] 26.4% | [5] 2.85% | [6] -0.9%

CCCCC(CC)COB(OCC(CC)CCCC)OCC(CC)CCCC (stereo unspecified)
inactive: [1] -41% | [2] -38.3% | [3] -22.1% | [4] -0.8% | [5] -23.2% | [6] -24.3%

C#CCn1cc(F)c(=O)n(CC#C)c1=O
inactive: [1] -50.2% | [2] -30.8% | [3] -4.55% | [4] -33.9% | [5] -0.05% | [6] -2.05%

N=C(N)SCCC(=O)O
inactive: [1] -29.4% | [2] -21.1% | [3] -39.7% | [4] -69.6% | [5] 17.4% | [6] -56.6%

CCCCCCCCCCCCS(=O)(=O)O (tested in a mixture with another compound)
inactive: [1] -5.1% | [2] -6% | [3] -9.05% | [4] -12.4% | [5] -22.5% | [6] -12.8%

CNCc1cccs1
inactive: [1] -26.8% | [2] -9.7% | [3] -27.8% | [4] -40.3% | [5] -17.6% | [6] -10.4%

COC(=N)c1ncn(Cc2ccccc2)c1N
inactive: [1] -21.6% | [2] -28.6% | [3] -11.9% | [4] -24.4% | [5] -7.35% | [6] -37.3%

O=C1C(c2ccccc2)=C(c2ccccc2)C(c2ccc(Cc3ccc(C4=C(c5ccccc5)C(=O)C(c5ccccc5)=C4c4ccccc4)cc3)cc2)=C1c1ccccc1
inactive: [1] 20.1% | [2] 32.4% | [3] 16.8% | [4] 14.6% | [5] 15.1% | [6] 26.6%

CS(=O)(=O)OC1COCC1OS(C)(=O)=O (stereo unspecified)
inactive: [1] 8% | [2] 6.15% | [3] 9.05% | [4] -0.8% | [5] -5.3% | [6] -6.1%

O=c1[nH]cc(Cl)cc1Cl
inactive: [1] 0.05% | [2] 3.85% | [3] -4% | [4] -8.35% | [5] 2.3% | [6] -1.45%

N=C(/C(=C/c1cccc2ccccc12)c1ccccc1)c1ccccc1
inactive: [1] 13.8% | [2] 10.2% | [3] 14.1% | [4] -7.6% | [5] -13.7% | [6] 13.6%

CC(C#N)OCCO (stereo unspecified)
inactive: [1] 9.3% | [2] -2.3% | [3] 7.85% | [4] -1.85% | [5] -6.7% | [6] 5.15%

O=C1CC(C(=O)O)CC(=O)CC(C(=O)O)C1 (stereo unspecified)
inactive: [1] -0.7% | [2] -13.2% | [3] -10.6% | [4] -33.4% | [5] 14.9% | [6] 18.9%

C[N+]1(CCC(=O)c2ccco2)CC2CCC(CC2)C1 (stereo unspecified)
inactive: [1] 3.9% | [2] -18.1% | [3] -37.1% | [4] -24.9% | [5] -68.7% | [6] 0.45%

Cc1cc2nc3c(C(O)C(O)C(O)CO)nn(-c4ccccc4)c3nc2cc1C (stereo unspecified)
inactive: [1] -2.55% | [2] 5.05% | [3] -9.25% | [4] -15.6% | [5] -5.05% | [6] 16.1%

COc1ccc(C(c2cc3c(cc2O)OCO3)N2CCN(C(c3cc4c(cc3O)OCO4)c3ccc(OC)cc3OC)CC2)c(OC)c1 (stereo unspecified)
inactive: [1] -15.1% | [2] 1.55% | [3] 30.2% | [4] 23.1% | [5] -11.9% | [6] 3.45%

CSc1nsc(SC)c1C(N)=O
inactive: [1] -0.25% | [2] -17.6% | [3] 15.3% | [4] 12.5% | [5] 16.2% | [6] -0.85%

Cc1ccc(NC(=O)CC/C(CC(=O)C(C)(C)C)=N/NC(=O)C(N)=O)cc1C
inactive: [1] -2.75% | [2] -9.95% | [3] 10.5% | [4] 10.6% | [5] 8.55% | [6] 5.1%

CCN(CC)c1ccc2cc(-c3nc4ccccc4n3C)c(=O)oc2c1
inactive: [1] 14.8% | [2] -6% | [3] 2.2% | [4] 6.55% | [5] 1.35% | [6] 14.1%

O=C(Cc1c[nH]c2ccccc12)N/N=C/c1ccccc1[N+](=O)[O-]
inactive: [1] 18.9% | [2] -4.75% | [3] 10.1% | [4] 1.1% | [5] 14.7% | [6] 17.3%

O=[N+]([O-])c1ccc(C2=NCC=CCO2)cc1
inactive: [1] 18% | [2] 16.2% | [3] 7.55% | [4] -6.55% | [5] 4.5% | [6] 12.8%

COc1ccc2cc(NC(=O)N/N=C\c3ccc(Cl)cc3)ccc2c1
inactive: [1] 33.2% | [2] 8.9% | [3] 26.9% | [4] 4.4% | [5] 27% | [6] 30.4%

CCOc1ccc(C(CC)c2cc3c(cc2OC)OCO3)cc1 (stereo unspecified)
inactive: [1] -1.95% | [2] -0.1% | [3] -9.35% | [4] -42.8% | [5] 6% | [6] -1.7%

C/C(=N\NS(=O)(=O)c1ccc([N+](=O)[O-])cc1)c1ccc[n+]([O-])n1
inactive: [1] -19.2% | [2] -18.6% | [3] -13.6% | [4] -2.75% | [5] 2.15% | [6] -34%

CCOC(=O)c1ccc(NC(NC(=O)CC)(C(F)(F)F)C(F)(F)F)cc1
inactive: [1] -26.6% | [2] -20.4% | [3] -69.2% | [4] -19.1% | [5] -8.9% | [6] -54%

COc1ccc(C(Nc2ccccn2)c2cc(C(C)(C)C)cc(C(C)(C)C)c2O)cc1 (stereo unspecified)
inactive: [1] 43.6% | [2] -2.95% | [3] 9.45% | [4] 12.4% | [5] 41.9% | [6] 38.8%

NC(=S)SC1=NNC2(C(=O)N1)c1ccccc1-c1ccccc12
inactive: [1] -11.6% | [2] -33.6% | [3] 14.2% | [4] -6.7% | [5] 5.7% | [6] 14.6%

ClC(=Nc1ccccc1)c1cc(N2CCOCC2)ccn1
inactive: [1] 24.1% | [2] 11.1% | [3] 13.3% | [4] 8.35% | [5] 19.1% | [6] 14%

N[C@@H]1c2c(Br)sc(N3CCOCC3)c2C(=O)[C@@H]1O
inactive: [1] 10.8% | [2] -10.4% | [3] 4.1% | [4] -18.6% | [5] 5.4% | [6] -31.6%

CCCCCCCCCCCCCCCC(=O)OCC1OC(n2ccc(N)nc2=O)C(O)C1O (stereo unspecified)
inactive: [1] -1.2% | [2] -10.3% | [3] 3.2% | [4] 8.2% | [5] 4.1% | [6] -2.8%

O=C(/C=C/c1ccccc1)NC(=S)Nc1ccc(F)c([N+](=O)[O-])c1
inactive: [1] 7.6% | [2] 6.05% | [3] 7.85% | [4] 12.7% | [5] 21.6% | [6] 12.2%

CC(C)C(=O)C(F)(F)F
inactive: [1] 14.3% | [2] 2.45% | [3] -21.3% | [4] 6.45% | [5] 28.6% | [6] -2.3%
